# Screening results: PubChem BioAssay, National Center for Advancing Translational Sciences (NCATS)
# This is a sample that favours compounds with a hit; in the whole collection about 11% have one here.
# Luciferase inh: Firefly luciferase inhibition profiling of diverse chemical library using quantitative high-throughput screening; purified P. pyralis luciferase, luminescence, biochemical; Luciferin 4-monooxygenase (Photinus pyralis), P08659; 76,000 compounds, 2.5% hits; Potency, µM (titrated, usually from 115 µM), most hits filed as inhibitors; note: nearly all actives have a fitted effect of over 65% in size
#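 Luminescence read by CCD imager after adding enzyme (10nM final) to wells holding compound, titrated in qHTS. Substrates 10uM each D-luciferin and ATP; buffer 50mM Tris acetate pH 7.5, 10mM Mg acetate, Tween-20, BSA.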
# NIH3T3 tox: Cytotoxic Profiling in NIH 3T3 Cell Line of Diverse Libraries Using Quantitative High-Throughput Screening; NIH 3T3 viability, CellTiter-Glo ATP luminescence, 48-72 h; Potency, µM (doses to about 96.7 µM), for inactives: at the top dose activity change, negative = cytotoxicity, most hits filed as inhibitors; 94,000 compounds, 4.3% hits; note: nearly all actives have a fitted effect of over 55% in size
#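 First NIH 3T3 cells are plated at 400 cells/well; next compound is pinned in; then plates incubate 48 or 72 hr at 37 °C; finally CellTiter-Glo is added and luminescence read after 10 min.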
# HEK cytotox: Cytotoxic Profiling in HEK 293 Cell Line of Diverse Libraries Using Quantitative High-Throughput Screening; 94,000 compounds, 6.6% hits; AID 1345083, 2018; HEK 293 viability, ATP luminescence (CellTiter-Glo), 48-72 h; Potency, µM (doses to about 115 µM), inactives show top-dose activity change, negative = cytotoxicity, actives largely listed as inhibitors; note: nearly all actives have a fitted effect of over 60% in size
#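 Pintool-delivered compounds were incubated with HEK 293 cells (250 cells/well) at 37 degree Celsius for 48 or 72 hr. ATP-dependent luminescence (CellTiter-Glo) then reported remaining viable cells.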
# hNpr1 antagonist: Natriuretic polypeptide receptor (hNpr1) antagonism - Primary qHTS; Atrial natriuretic peptide receptor 1 (Homo sapiens), P16066; HEK293 hNpr1 GloSensor cGMP, ANP-stimulated luminescence; Potency, µM (titrated, usually from 46.3 µM), without a hit: at the top dose activity change, negative = inhibition, actives largely listed as inhibitors; 76,000 compounds, 1.6% hits; AID 1347048, 2019; calls by dose curve; note: nearly all actives have a fitted effect of over 60% in size
# Target sequence (P16066 whole entry, looked up): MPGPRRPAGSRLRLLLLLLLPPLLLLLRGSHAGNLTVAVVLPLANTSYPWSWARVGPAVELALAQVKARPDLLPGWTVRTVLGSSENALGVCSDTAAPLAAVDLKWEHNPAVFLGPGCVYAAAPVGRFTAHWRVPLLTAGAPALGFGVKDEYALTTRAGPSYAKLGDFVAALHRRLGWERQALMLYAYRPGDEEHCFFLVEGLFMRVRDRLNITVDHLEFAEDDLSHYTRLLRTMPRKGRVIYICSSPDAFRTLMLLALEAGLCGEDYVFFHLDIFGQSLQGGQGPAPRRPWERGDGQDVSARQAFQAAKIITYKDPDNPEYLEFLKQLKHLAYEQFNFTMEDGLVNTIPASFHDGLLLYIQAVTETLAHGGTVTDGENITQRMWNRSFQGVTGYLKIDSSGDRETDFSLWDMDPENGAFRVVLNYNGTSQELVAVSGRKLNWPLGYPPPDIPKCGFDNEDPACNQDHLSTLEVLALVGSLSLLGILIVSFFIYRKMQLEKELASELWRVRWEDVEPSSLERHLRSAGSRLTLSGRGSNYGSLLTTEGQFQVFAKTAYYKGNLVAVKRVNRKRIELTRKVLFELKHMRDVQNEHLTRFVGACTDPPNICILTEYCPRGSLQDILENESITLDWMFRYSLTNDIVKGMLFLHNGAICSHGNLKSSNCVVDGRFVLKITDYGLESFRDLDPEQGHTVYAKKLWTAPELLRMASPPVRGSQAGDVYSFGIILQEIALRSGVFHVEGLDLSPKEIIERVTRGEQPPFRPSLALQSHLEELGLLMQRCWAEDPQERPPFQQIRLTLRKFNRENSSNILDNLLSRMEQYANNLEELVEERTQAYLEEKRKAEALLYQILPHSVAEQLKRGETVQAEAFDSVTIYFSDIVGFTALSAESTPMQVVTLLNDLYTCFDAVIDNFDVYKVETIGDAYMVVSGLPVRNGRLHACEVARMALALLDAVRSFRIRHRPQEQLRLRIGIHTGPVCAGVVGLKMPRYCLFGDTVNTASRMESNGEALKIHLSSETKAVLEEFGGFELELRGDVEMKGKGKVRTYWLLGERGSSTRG
#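 Compound pre-incubated 30 min at room temperature on GloSensor-loaded HEK293 cells stably carrying hNpr1 and the pGS-40F cGMP biosensor. Stimulation uses hNppA at 0.1 nM final; luminescence is taken at baseline and 20 min post-agonist.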
# Starred values were filed as active, the others as inactive; i = inactive; ? = inconclusive; . = no result given; [ ] = remark or other dose. Unless noted, calls come from the whole dose curve; as a rule, active = well fitted curve in the direction sought with a large enough effect; inconclusive = small, poorly fitted or top-dose-only effect, or another doubt; inactive = no such curve, though single readings can be large; an effect the other way counts as inactive or inconclusive. % is set by controls: 0 for no effect and ±100 for the full control effect; potency is the fitted concentration of half-maximal effect.
SMILES,Luciferase inh,NIH3T3 tox,HEK cytotox,hNpr1 antagonist
COc1cc2c(cc1OCc1ccncc1)NC(=O)C21CCN(Cc2ccccc2O)CC1,i,?,44.7µM*,-23.0%
COc1ccc2c(c1)C1(CCN(C(=O)C(C)(C)C)C1)C(=O)N2C (stereo not given),i,-11.9%,?,-6.7%
Cn1nc(-c2ccc3ccccc3c2)cc1[C@H]1CN2CC[C@H]1C[C@@H]2CNS(=O)(=O)c1ccccc1,?,?,25.1µM*,-24.3%
CC(=O)N1C[C@@H]2C[C@H](C1)c1ccc(NC(=O)Nc3ccccc3)c(=O)n1C2,i,i,i,6.7%[70.6 µM]
COc1cc2c(cc1OCc1ccccc1)N(C(=O)CC1CC1)CC21CCN(C)CC1,i,79.4µM*,112µM*,12.2%[70.6 µM]
CCC(CC)c1cc([C@H]2CN3CC[C@H]2C[C@@H]3CNC(=O)c2cccs2)nc(-c2ccncc2)n1,i,22.4µM*,?,?
COc1ccccc1CC(=O)N1CC2(CCN(C)CC2)c2cc(OC)c(OCc3ccccc3)cc21,i,31.6µM*,?,5.2%
COc1ccc(CNC[C@H]2C[C@@H]3CCN2C[C@@H]3c2cc(C3CCCCC3)nn2C)cc1,i,28.2µM*,31.6µM*,3.0%[70.6 µM]
CN1CCNc2cc(NCc3ccccc3)ncc2C1,25.1µM*,89.1µM*,?,-1.8%[70.6 µM]
C#CCN(C)C[C@H]1CN2CC[C@H]1C[C@@H]2CNC(=O)c1ccc(C(F)(F)F)cc1,i,-10.8%[174 µM],-17.0%[172 µM],-0.3%[70.6 µM]
COc1ccc(-c2cn(C[C@H]3CC4CCN3C[C@@H]4C(=O)NC3CCCCC3)nn2)cc1 (stereo not given in full),i,?,-20.9%[172 µM],5.8%[70.6 µM]
CCC(CC)c1cc([C@H]2CN3CC[C@H]2C[C@@H]3CNC(=O)Cc2cccs2)nc(-c2ccncc2)n1,i,28.2µM*,39.8µM*,?
Cn1nc(C2CCCCC2)cc1[C@H]1CN2CC[C@H]1C[C@@H]2CNS(C)(=O)=O,i,-4.1%[174 µM],-16.3%[172 µM],-14.4%[70.6 µM]
COc1cc2c(cc1CCc1ccccc1)N(C(=O)c1ccc3[nH]ccc3c1)CC21CCN(C(C)=O)CC1,i,?,?,-23.3%
CSc1ccc(-c2ccc(=O)n3c2[C@@H]2C[C@@H](CN(S(C)(=O)=O)C2)C3)cc1,i,-1.3%[174 µM],0.9%[172 µM],4.5%[70.6 µM]
COc1cc2c(cc1OC1CCCC1)NC(=O)C21CCN(c2ncccn2)CC1,i,?,100µM*,0.4%[70.6 µM]
COC1CN(c2cccc(F)c2)C12CCNCC2 (stereo not given),i,-12.3%,?,2.8%
COc1ccc(CNC[C@H]2C[C@@H]3CCN2C[C@@H]3c2cc(-c3ccc4ccccc4c3)nn2C)cc1,i,25.1µM*,?,0.0%
Cc1nc(-c2ccccc2Br)cc([C@H]2CN3CC[C@H]2C[C@@H]3CNC(=O)Nc2ccccc2)n1,?,?,79.4µM*,0.2%
Cn1nc(-c2ccc3ccccc3c2)cc1[C@H]1CN2CC[C@H]1C[C@@H]2CNC(=O)N1CCOCC1,i,?,?,-0.4%
Cn1nc(-c2ccc3ccccc3c2)cc1[C@H]1CN2CC[C@H]1C[C@@H]2CNC(=O)NCc1ccccc1,i,17.8µM*,?,-11.7%
Cn1nc(-c2ccccc2)cc1[C@H]1CN2CC[C@H]1C[C@@H]2CNC(=O)c1cccs1,i,?,?,3.5%[70.6 µM]
CCOC(=O)[C@H]1CN([S+](=O)([O-])c2cccs2)[C@]2(C)C(=O)N(CCOC)c3ccccc3[C@H]12,.,?,-18.3%[57.5 µM],.
CCCNC(=O)OC[C@H]1C[C@@H]2CCN1C[C@@H]2c1cc(-c2ccc(OC)cc2)nn1C,i,?,?,6.7%[70.6 µM]
COc1ccc(-c2cc([C@H]3CN4CC[C@H]3C[C@@H]4CNC(C)=O)n(C)n2)cc1,i,?,-3.4%[172 µM],5.5%[70.6 µM]
SMILES,Luciferase inh,NIH3T3 tox,HEK cytotox,hNpr1 antagonist
COc1ccc(-c2cccc3c2CCNC3)cc1OC,i,?,?,-1.3%
C1CC(N(CC2CC2)C2CNC2)CCO1,i,i,i,12.5%
Cc1nc(-c2cccs2)cc([C@H]2CN3CC[C@H]2C[C@@H]3CNC(=O)c2ccco2)n1,i,?,?,-11.3%[70.6 µM]
COc1cc2c(cc1Oc1cccc(N(C)C)c1)NC(=O)C21CCN(c2ncc(F)cn2)CC1,i,?,-17.7%,-18.7%
Cc1nc(-c2ccccc2)cc([C@H]2CN3CC[C@H]2C[C@@H]3CNS(=O)(=O)Cc2ccccc2)n1,i,79.4µM*,79.4µM*,-0.9%
COc1ccc(NC(=O)NC[C@H]2C[C@@H]3CCN2C[C@@H]3CN2CCN(c3ccccc3OC)CC2)cc1,i,?,89.1µM*,-17.8%
O=C(Nc1ccc2n(c1=O)C[C@H]1C[C@@H]2CN(C(=O)c2ccccc2)C1)NC1CCCCC1,?,-19.3%[174 µM],-1.5%[172 µM],1.2%[70.6 µM]
COc1ncc(-c2cc3c(cc2OC)C2(CCN(C(C)=O)CC2)C(=O)N3)cn1,i,44.7µM*,-9.2%[172 µM],3.1%[70.6 µM]
CC[C@H]1CN2CC[C@H]1C[C@@H]2CNC(=S)Nc1ccc(C)cc1Br,i,44.7µM*,?,-18.4%[70.6 µM]
COc1ccc2c(c1)C1(CCN(C(=O)Nc3cccc(C)c3)C1)C(=O)N2C (stereo not given),i,-6.5%,-15.9%,-8.2%
COc1cc2c(cc1OCC1CC1)NC(=O)C21CCN(C(=O)c2cccc(C#N)c2)CC1,i,?,79.4µM*,0.1%[70.6 µM]
C=C[C@H]1CN2CC[C@H]1C[C@@H]2CNS(=O)(=O)c1ccc2ccccc2c1,i,?,112µM*,0.8%[70.6 µM]
O=C(c1ccccc1)N1C[C@@H]2C[C@H](C1)c1ccc(-c3ccc(Cl)cc3)c(=O)n1C2,i,63.1µM*,?,-14.9%[70.6 µM]
Cn1nc(-c2ccc3ccccc3c2)cc1[C@H]1CN2CC[C@H]1C[C@@H]2CNC(=O)COc1ccccc1,i,28.2µM*,25.1µM*,3.0%
COc1cc2c(cc1OC1CCCC1)NC(=O)C21CCN(c2nc(C)cc(C)n2)CC1,i,?,89.1µM*,-7.8%[70.6 µM]
COc1ccccc1N1CCN(C[C@H]2CN3CC[C@H]2C[C@@H]3CNC(=O)Nc2ccsc2)CC1,i,?,-11.7%,2.0%
COc1cc2c(cc1OCc1ccncc1)NC(=O)C21CCN(C(=O)c2cccnc2)CC1,i,35.5µM*,4.3%,0.7%
COc1ccc(-c2cc([C@H]3CN4CC[C@H]3C[C@@H]4CNS(=O)(=O)c3ccc(Cl)cc3)n(C)n2)cc1OC,i,?,28.2µM*,-4.6%
CN1CCN(C[C@H]2CN3CC[C@H]2C[C@@H]3CNS(=O)(=O)c2ccccc2)CC1,i,-23.4%[174 µM],-3.5%[172 µM],2.8%[70.6 µM]
COc1ccc(S(=O)(=O)NC[C@H]2C[C@@H]3CCN2C[C@@H]3CN(C)c2ccccc2)cc1,i,35.5µM*,?,0.9%[70.6 µM]
CCc1cnc(N2CCC3(CC2)C(=O)Nc2cc(OC4CCCC4)c(OC)cc23)nc1,i,?,79.4µM*,-0.8%[70.6 µM]
O=C1Nc2ccccc2CNC12CCN(Cc1ccncc1)CC2,.,4.3%,i,.
